Assay [1] addresses Mitogen-activated protein kinase 10 (Mus musculus) (UniProt Q61831). Briefly: JNK3 AlphaScreen Assay (AID 530; active means well fitted curve in either direction with a large enough effect, not every such curve was filed as active;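 further: kinase came from lysate of stimulated human HepG2 cells; signal reports phosphorylation of biotinylated GST-cJun 1-79 at Ser73 with 10 µM ATP; series mostly up to about 57 µM; on the % scale 0 is the no-effect control and ±100 the full control effect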). The procedure, abridged:
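JNK3 came from HepG2 lysates pre-activated with IL-1beta and TNF-alpha and phosphorylated biotinylated GST-cJun (1-79) at 10 uM ATP, pH 7.6, room temperature. Compounds were titrated. AlphaScreen signal used anti-phospho-cJun (Ser73) antibody.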

A short description of assay [2]: Viability counterscreen for antagonist of constitutive androstane receptor (CAR) against the NCATS DSHEA and TCM libraries (AID 1794837).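 Further: compound exposure lasted 24 h before viability reading; 0% is about no effect.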 The procedure, abridged: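 HepG2-CYP2B6-hCAR cells, 2,500/well, were exposed 24 hr at 37C to substances together with 48 uM CITCO (final). Viability was read as CellTiter-Fluor fluorescence (Ex/Em 405/540 nm) after 1 hr.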
Assay [3] in a line: Viability counterscreen for agonist of constitutive androstane receptor (CAR) against the NCATS DSHEA and TCM libraries (AID 1794838).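 Further: HepG2 cells with CYP2B6 reporter and hCAR plus 0.75 µM PK11195 antagonist; 0% is about no effect.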 The procedure, abridged: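 HepG2-CYP2B6-hCAR cells (2,500/well) treated 24 h at 37C with compounds plus 0.75 uM PK11195; viability read by CellTiter-Fluor fluorescence, Ex/Em 405/540 nm.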
For orientation: Counterscreens check selectivity or assay interference.

The target in assay [4] is Nuclear receptor subfamily 1 group I member 3 (Homo sapiens) (UniProt Q14994). Briefly: Primary qHTS for agonist of constitutive androstane receptor (CAR) against the NCATS DSHEA and TCM libraries (AID 1794839).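 Further: HepG2 cells expressing human CAR with a CYP2B6 reporter plus PK11195 antagonist; 0% is about no effect.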 The method, boiled down:
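HepG2-CYP2B6-hCAR cells, 2,500/well, attached 5 h, then dosed with 0.75 µM PK11195 (final) for 24 h at 37 °C. Luciferase luminescence read (ONE-Glo); CellTiter-Fluor viability (Ex/Em 405/540 nm) in same wells; CITCO positive control.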
(In qHTS, concentration-response curves come from the screen itself.)

The target in assay [5] is Cytochrome P450 3A4 (Homo sapiens) (UniProt P08684). Briefly: qHTS for inhibitors of CYP3A4 against the NCATS DSHEA and TCM libraries (AID 1919971). Further: potency means the concentration at half of the fitted maximal effect. The method, boiled down: (§1)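 Light output from converted D-luciferin reports remaining CYP activity. Compounds preincubate with enzyme and substrate for 15 min; NADPH regeneration (1x final) runs the reaction for 30-45 min.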
Cytochrome P450 3A4 (Homo sapiens), sequence (P08684 whole entry, looked up): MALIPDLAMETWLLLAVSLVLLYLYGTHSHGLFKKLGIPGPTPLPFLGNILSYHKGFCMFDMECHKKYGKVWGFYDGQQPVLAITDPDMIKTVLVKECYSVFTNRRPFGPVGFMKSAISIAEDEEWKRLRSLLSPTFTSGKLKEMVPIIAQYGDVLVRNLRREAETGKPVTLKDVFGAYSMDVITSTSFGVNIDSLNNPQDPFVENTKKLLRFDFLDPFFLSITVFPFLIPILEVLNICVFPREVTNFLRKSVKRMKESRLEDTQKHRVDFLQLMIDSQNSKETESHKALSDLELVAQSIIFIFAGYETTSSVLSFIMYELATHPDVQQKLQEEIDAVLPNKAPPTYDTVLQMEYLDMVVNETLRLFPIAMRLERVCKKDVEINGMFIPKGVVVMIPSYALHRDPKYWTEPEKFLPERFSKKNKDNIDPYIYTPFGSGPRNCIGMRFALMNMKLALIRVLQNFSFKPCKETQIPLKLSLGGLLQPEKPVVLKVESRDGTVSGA

For assay [6], the target named is Cytochrome P450 2D6 (Homo sapiens) (UniProt P10635). Briefly: qHTS for inhibitors of CYP2D6 against the NCATS DSHEA and TCM libraries (AID 1919972). Further: on the % scale 0 is the no-effect control and ±100 the full control effect. The method, boiled down:
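Steps: enzyme plus luciferin substrate dispensed; test substances pinned; 15 min RT; 1x NADPH regenerating solution added, 30–45 min RT protected from light; detection reagent, 30 min RT; luminescence measured. Minus-enzyme wells as background.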

Assay [7] concerns the target Cytochrome P450 2C9 (Homo sapiens) (UniProt P11712). Put plainly: qHTS for inhibitors of CYP2C9 against the NCATS DSHEA and TCM libraries (AID 1919973). Further: potency means the concentration at half of the fitted maximal effect. The procedure, abridged: as §1
The nature of assay [8]: KB-3-1 P-gp reporter qHTS against the NCATS DSHEA and TCM libraries (AID 1919975). Further: 0% is about no effect. The method, boiled down: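 Parental KB-3-1 cells, 500 cells/well, in DMEM with 10% FBS, exposed 72 h at 37 C to compounds in concentration-response. Viability read by CellTiter-Glo luminescence after 30 min at room temperature.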
Assay [9] can be described thus: qHTS Counterscreen for compound interference against the NCATS DSHEA and TCM libraries (AID 1919978).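 Further: compounds preincubated with 1 µM D-luciferin or buffer before detection reagent; % of control where 0% means no effect.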 Conditions: firefly luciferase detection reagent interference, luminescence. The method, boiled down:
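Firefly luciferase detection reagent was added after compounds (19.5 nM–39.8 uM final) had been incubated 15 min at room temperature with 1 uM D-luciferin or with 100 mM phosphate buffer alone. Luminescence was read after 30 min at room temperature.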

In assay [10] the target is Nuclear receptor subfamily 1 group I member 2 (Homo sapiens) (UniProt O75469). Put plainly: Dual reporter qHTS for agonist of Pregnane X Receptor (hPXR) against the NCATS DSHEA and TCM libraries: Luminescence readout (AID 1920059). Further: potency means the concentration at half of the fitted maximal effect. The method, boiled down:
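hPXR-LucHepG2 cells in phenol red-free DMEM with 5% charcoal-stripped FBS, 2000 cells/well, attached 5 h, then exposed 24 h at 37C to compounds; rifampicin as positive agonist control (2.8 nM–92 uM). Luciferase luminescence read.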

The target is the same in assay [11]. Put plainly: Dual reporter qHTS for antagonist of Pregnane X Receptor (hPXR) against the NCATS DSHEA and TCM libraries: Luminescence Readout (AID 1920060).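 Further: HepG2 cells carrying hPXR luciferase reporter stimulated with rifampicin at 2 µM; 0% is about no effect.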 The procedure, abridged: (§2)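 In antagonist mode, 2 uM rifampicin was added to hPXR-Luc HepG2 cells alongside test substances, incubated 24 h at 37 C; luminescence gave reporter activity, and CellTiter-Fluor fluorescence (405/540 nm) gave viability.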

Assay [12] in a line: Dual reporter qHTS for antagonist of Pregnane X Receptor (hPXR) against the NCATS DSHEA and TCM libraries: Fluorescence Readout (AID 1920061). Further: 0% is about no effect. The procedure, abridged: as §2
Assay [13] is described as follows: HepG2 viability counterscreen (readout 2: ATP content) against the NCATS DSHEA and TCM libraries (AID 1794840). Further: 0% is about no effect. The method, boiled down: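 HepG2 cells, 1,000/well, attached ~4 h, then exposed ~24 h at 37C to substances. Protease activity read by fluorescence of 25 uM GF-AFC (Ex/Em 380/510 nm) after 30 min; ATP then by CellTiter-Glo luminescence.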
Assay [14] deals with Cytochrome P450 2C19 (Homo sapiens) (UniProt P33261). Put plainly: qHTS for inhibitors of CYP2C19 against the NCATS DSHEA and TCM libraries (AID 1919974).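 Further: luminescence from luciferin released by CYP2C19 oxidation of a pro-luciferin substrate.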 Further: potency means the concentration at half of the fitted maximal effect. The method, boiled down: as §1
Cytochrome P450 2C19 (Homo sapiens), sequence (P33261 whole entry, looked up): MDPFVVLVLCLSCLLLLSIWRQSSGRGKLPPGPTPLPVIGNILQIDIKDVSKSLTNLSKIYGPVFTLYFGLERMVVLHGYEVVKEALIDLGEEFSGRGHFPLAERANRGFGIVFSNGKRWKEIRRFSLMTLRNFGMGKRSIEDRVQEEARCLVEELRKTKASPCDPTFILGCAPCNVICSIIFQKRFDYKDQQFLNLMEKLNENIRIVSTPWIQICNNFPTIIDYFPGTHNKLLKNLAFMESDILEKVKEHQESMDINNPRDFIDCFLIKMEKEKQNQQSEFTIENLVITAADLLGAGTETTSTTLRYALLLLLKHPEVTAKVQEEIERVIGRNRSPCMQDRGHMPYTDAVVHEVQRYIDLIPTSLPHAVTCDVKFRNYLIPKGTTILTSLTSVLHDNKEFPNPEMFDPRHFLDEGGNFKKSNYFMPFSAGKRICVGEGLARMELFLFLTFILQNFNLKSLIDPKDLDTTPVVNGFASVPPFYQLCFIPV
For assay [15], the target named is Cytochrome P450 1A2 (Homo sapiens) (UniProt P05177). Briefly: qHTS for inhibitors of CYPIA2 against the NCATS DSHEA and TCM libraries (AID 1919976). Further: potency means the concentration at half of the fitted maximal effect. The method, boiled down:
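In this quantitative HTS, inhibition of recombinant human CYP1A2 was measured as loss of luciferin-derived luminescence. Turnover ran 30-45 min at RT after NADPH regeneration solution was added.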

A number with no mark means an inactive call. Results filed as inconclusive are left out. Active and inactive are the calls of the source. Unless noted, the call rests on the fitted dose curve; in most records, active means well fitted curve in the direction sought with a large enough effect; inconclusive means small, poorly fitted or top-dose-only effect, or another doubt; inactive means no such curve, though single readings can be large; an effect the other way counts as inactive or inconclusive.

Nuclear receptor subfamily 1 group I member 2 (Homo sapiens), sequence (O75469 whole entry, looked up): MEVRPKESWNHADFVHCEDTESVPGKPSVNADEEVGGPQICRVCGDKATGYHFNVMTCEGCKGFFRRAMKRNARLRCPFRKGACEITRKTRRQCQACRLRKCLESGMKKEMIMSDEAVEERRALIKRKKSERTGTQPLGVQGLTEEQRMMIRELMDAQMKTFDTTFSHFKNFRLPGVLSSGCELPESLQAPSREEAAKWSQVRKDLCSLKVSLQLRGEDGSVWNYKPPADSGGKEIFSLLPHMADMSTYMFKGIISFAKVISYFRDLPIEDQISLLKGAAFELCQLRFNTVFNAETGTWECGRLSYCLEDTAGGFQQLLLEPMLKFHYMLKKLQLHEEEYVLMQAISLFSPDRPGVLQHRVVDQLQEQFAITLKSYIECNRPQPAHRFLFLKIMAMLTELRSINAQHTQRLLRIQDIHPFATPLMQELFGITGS
Cytochrome P450 2C9 (Homo sapiens), sequence (P11712 whole entry, looked up): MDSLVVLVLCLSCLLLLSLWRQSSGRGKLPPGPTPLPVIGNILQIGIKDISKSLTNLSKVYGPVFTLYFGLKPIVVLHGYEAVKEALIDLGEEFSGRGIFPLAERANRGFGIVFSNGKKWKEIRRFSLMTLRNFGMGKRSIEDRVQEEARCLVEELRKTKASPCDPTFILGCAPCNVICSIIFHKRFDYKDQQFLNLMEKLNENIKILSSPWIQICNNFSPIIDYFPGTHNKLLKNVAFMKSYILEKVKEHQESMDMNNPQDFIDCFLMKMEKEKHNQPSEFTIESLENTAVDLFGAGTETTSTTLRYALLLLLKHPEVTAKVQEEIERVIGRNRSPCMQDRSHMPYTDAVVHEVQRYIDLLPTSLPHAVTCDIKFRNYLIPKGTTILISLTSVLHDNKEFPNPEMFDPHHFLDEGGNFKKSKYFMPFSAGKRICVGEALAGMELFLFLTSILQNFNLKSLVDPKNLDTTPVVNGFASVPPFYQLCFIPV
Nuclear receptor subfamily 1 group I member 3 (Homo sapiens), sequence (Q14994 whole entry, looked up): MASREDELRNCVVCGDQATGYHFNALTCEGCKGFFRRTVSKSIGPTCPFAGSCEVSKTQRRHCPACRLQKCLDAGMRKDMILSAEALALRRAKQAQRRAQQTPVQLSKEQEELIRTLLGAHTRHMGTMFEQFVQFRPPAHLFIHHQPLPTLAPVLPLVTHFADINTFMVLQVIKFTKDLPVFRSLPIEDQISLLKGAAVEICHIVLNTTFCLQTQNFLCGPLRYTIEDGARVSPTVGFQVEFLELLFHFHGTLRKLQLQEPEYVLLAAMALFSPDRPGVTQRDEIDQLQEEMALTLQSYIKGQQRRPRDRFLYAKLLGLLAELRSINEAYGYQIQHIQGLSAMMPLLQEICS
Cytochrome P450 2D6 (Homo sapiens), sequence (P10635 whole entry, looked up): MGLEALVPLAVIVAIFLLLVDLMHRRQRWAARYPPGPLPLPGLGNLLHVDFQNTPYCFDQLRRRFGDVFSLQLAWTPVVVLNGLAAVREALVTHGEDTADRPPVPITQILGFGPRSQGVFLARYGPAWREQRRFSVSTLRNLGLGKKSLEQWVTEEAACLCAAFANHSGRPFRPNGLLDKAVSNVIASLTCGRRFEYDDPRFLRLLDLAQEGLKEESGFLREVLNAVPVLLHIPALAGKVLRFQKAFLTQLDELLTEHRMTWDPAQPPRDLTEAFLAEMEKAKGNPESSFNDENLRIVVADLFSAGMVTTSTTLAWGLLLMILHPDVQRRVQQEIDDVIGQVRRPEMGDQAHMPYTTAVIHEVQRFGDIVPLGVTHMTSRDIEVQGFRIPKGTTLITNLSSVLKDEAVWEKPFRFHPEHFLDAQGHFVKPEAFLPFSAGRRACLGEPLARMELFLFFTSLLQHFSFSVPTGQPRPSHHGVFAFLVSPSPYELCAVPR
Cytochrome P450 1A2 (Homo sapiens), sequence (P05177 whole entry, looked up): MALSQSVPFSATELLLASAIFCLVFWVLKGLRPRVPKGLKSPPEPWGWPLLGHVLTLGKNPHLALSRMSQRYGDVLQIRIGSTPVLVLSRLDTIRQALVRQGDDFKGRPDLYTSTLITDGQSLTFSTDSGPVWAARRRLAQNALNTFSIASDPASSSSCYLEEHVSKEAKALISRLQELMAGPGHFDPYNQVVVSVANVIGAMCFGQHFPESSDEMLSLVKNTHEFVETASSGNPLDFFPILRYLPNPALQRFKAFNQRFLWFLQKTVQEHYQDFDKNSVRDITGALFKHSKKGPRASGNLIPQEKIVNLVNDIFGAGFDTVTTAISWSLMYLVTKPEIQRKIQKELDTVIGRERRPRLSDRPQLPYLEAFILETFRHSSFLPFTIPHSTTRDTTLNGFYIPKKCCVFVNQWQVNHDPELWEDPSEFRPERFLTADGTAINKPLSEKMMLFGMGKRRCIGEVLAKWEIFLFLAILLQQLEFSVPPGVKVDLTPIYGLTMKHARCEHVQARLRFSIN

Regarding `C=C(C)C1CC=C(C)C(O)C1` (configuration not stated), the Potency result in [1], in [4], in assay [5], in assay [6], in assay [7] and in assay [10] was “inactive” throughout. The molecule was called inactive in assay [2], in assay [3], in assay [8], in [11] and in assay [12]. For the same molecule, the max response in assay [9] is 4.01%.
Consider `C[C@@H]1CC[C@]2(C)CC[C@]3(C)C(=CC(=O)C4[C@@]5(C)CC[C@@H](O)[C@](C)(C(=O)O)C5CC[C@]43C)C2[C@H]1C` (some centres not stated), for which the result in assay [2], in [3], in assay [13], in assay [8], in assay [11] and in assay [12] was inactive. Moreover, the Potency result in [4], in assay [6] and in assay [10] was “inactive” in each case.
`CC(C)=CCC[C@](C)(O[C@@H]1O[C@H](CO)[C@@H](O)[C@H](O)[C@H]1O)[C@H]1CC[C@]2(C)[C@@H]1[C@H](O)C[C@@H]1[C@@]3(C)CC[C@H](O)C(C)(C)[C@@H]3[C@@H](O[C@@H]3O[C@H](CO)[C@@H](O)[C@H](O)[C@H]3O[C@@H]3O[C@@H](C)[C@H](O)[C@@H](O)[C@H]3O)C[C@]12C`: the outcome in assay [2], in assay [3], in assay [13], in assay [8], in assay [11] and in assay [12] was inactive. In addition, the Potency entry in assay [4], in [5], in assay [6], in [7], in assay [14] and in assay [15] was “inactive” in each case. Moreover, in assay [10], the Potency result was “inactive”. The max response in assay [9] is 0.587%.
On to `Oc1cc(O)c2c(c1)O[C@@H](c1cc(O)c(O)c(O)c1)[C@H](O)C2`, for which the outcome in assay [2], in assay [3], in assay [13], in assay [8], in [11] and in [12] was inactive. Besides, the Potency result in [5] and in assay [6] was “inactive” each time. Moreover, the Potency in [14] and in [15] was 3.55 µM (active) each time.
For the molecule `CCCCC/C=C/C(=O)CCc1ccc(O)c(OC)c1`, the outcome in assay [2], in assay [3], in [13], in assay [8], in [11] and in assay [12] was inactive. Besides, the Potency entry in [4] and in assay [7] was “inactive” in each case. The Potency in [5] was 17.8 µM (active); in assay [14], 7.08 µM (active); in [15], 15.8 µM (active); in assay [10] it was 31.6 µM (active). In assay [9], the max response was 4.24%.
As for `C=C1C[C@@]23CC[C@H]4[C@](C)(CCC[C@]4(C)C(=O)O[C@@H]4O[C@H](CO)[C@@H](O)[C@H](O)[C@H]4O)[C@@H]2CC[C@]1(O[C@H]1O[C@@H](CO)[C@H](O)[C@@H](O)[C@@H]1O)C3`, the molecule was called inactive in [2], in assay [3], in [13], in assay [8], in [11] and in [12]. The Potency entry in [4], in assay [5], in assay [6], in assay [7] and in assay [10] was “inactive” throughout. The max response in assay [9] is 3.88%.
In the case of `C=C(C)[C@H]1CC=C(CO)CC1`, the call in [2], in [3], in [13], in [8], in assay [11] and in assay [12] was inactive. Further, the Potency result in assay [6] and in assay [10] was “inactive” each time. Also, the Potency in [14] is 12.6 µM (active). For the same molecule, in [9], the max response was 2.16%.
For the molecule `CC(=O)O[C@@H]1CC[C@@]2(C)[C@@H](CC[C@]3(C)[C@@H]2C(=O)C=C2[C@@H]4[C@@H](C)[C@H](C)CC[C@]4(C)CC[C@]23C)[C@@]1(C)C(=O)O`, the molecule was called inactive in [3], in assay [13] and in assay [12]. Further, the Potency entry in [6] and in assay [10] was “inactive” in each case. Moreover, the Potency in [7] was 14.1 µM (active); in assay [14], 3.55 µM (active). In addition, the max response in assay [9] was -0.124%.
Regarding `CCCCCCCCC/C=C/C(=O)CCc1ccc(O)c(OC)c1`, the result in assay [2], in assay [3], in assay [13], in [8], in assay [11] and in [12] was inactive. For the same molecule, the values for the Potency in assay [5], in [7] and in [14] were 15.8 µM (active), 11.2 µM (active) and 3.98 µM (active), respectively. For the same molecule, the max response in assay [9] was 4.66%.
On to `CCCCCCCC/C=C\CCCCCCCCCCCCCC(=O)O`, for which the molecule was classed as inactive in assay [2], in assay [3], in assay [13], in [8], in [11] and in assay [12]. Moreover, the Potency entry in assay [4], in assay [6], in assay [7], in [14], in assay [15] and in assay [10] was “inactive” each time.
Turning to `CC1=CC[C@H](C(C)C)C=C1`, the result in [2], in [3], in [13], in [8], in [11] and in assay [12] was inactive. Besides, the Potency entry in assay [4], in [6] and in assay [15] was “inactive” in each case. Further, the Potency in assay [5] is 35.5 µM (active); in assay [14], 39.8 µM (active). Also, the max response in [9] is 0.517%.

The record behind these values is PubChem BioAssay (NCATS).
